{"source": "PubChem BioAssay (NCATS)", "note": "Results filed as inconclusive are left out. Entries that show only a call come without a potency. Calls of active or inactive are those of the source. Calls follow the shape of the dose curve; as a rule, active = well fitted cell-killing curve with a large enough effect; inconclusive = small, poorly fitted or top-dose-only effect; inactive = flat fitted curve, though single readings scatter. Potency is read from the fitted curve at half-maximal effect.", "data": [{"assay": "MultiTox-Fluor Cytotoxicity Assay - LYMP1-001 - Live Cells (AID 947)", "details": "LYMP1-001 lymphoblastoid cells, live-cell protease fluorescence viability; series mostly up to 92.2 µM", "description": "NIH Chemical Genomics Center [NCGC]\nNIH Molecular Libraries Screening Centers Network [MLSCN]\nNational Institutes of Environmental Health Sciences [NIEHS]\nNational Toxicology Program [NTP]\nWe have developed a 1536-well cell-based assay for quantitative high throughput screening (qHTS) against a number of cell lines to determine in vitro cytotoxicity of small molecules. This particular assay uses a human lymphoblastoid cell line (LYMP1-001) purchased from Coriell Institute.\nNCGC Assay Protocol Summary:\nThe MultiTox-Fluor Cytotoxicity Assay (Promega) is a homogeneous method to simultaneously measure the relative number of live and dead cells in culture by detecting changes in cell membrane integrity. There are two fluorogenic peptide substrates in the assay reagent. Viable cells are determined when the cell-permeant substrate (GF-AFC) enters the cell and is cleaved by protease from live cells resulting in liberated fluorophore. This live-cell protease activity restricted to viable cells is proportional to cell number. The dead cells are determined by using fluorogenic cell-impermeant peptide substrate (bis-AAF-R110) which cleaved by dead cell proteases leaking from damaged cell membrane.\nUsing the MultiTox-Fluor Cytotoxicity Assay, the relative number of live cells was measured in the lymphoblastoid cell line with complete culture medium following compound treatment for 16 hours. The assay was performed in opaque black Kalypsys 1536-well plates. In the screen, tetraoctylammonium bromide was used as positive control. Library compounds were measured for their ability to cause acute toxicity in the cell line, as reflected by a decrease in live cell protease activity, in a concentration-dependent manner. […] AC50 values were determined from concentration-response data modeled with the standard Hill equation.\nqHTS protocol for MultiTox-Fluor Cytotoxicity assay\n[Step] [Parameter] [Value] [Description]\n1. Reagent; 5 uL; 2500 lymphoblastoid cells/well\n2. Time; 5 hr; 37 C incubation\n4. Controls; 23 nL; Tetraoctylammonium bromide 6.4pM to 92 uM\n5. Time; 16 hr; 37 C incubation\n6. Reagent; 5 uL; MuliTox-Fluor Assay reagent\n7. Time; 60 min; Room Temperature\n8. Detection; live-cell fluorescence (Ex/Em=405/510); EnVision plate reader\nKeywords: cell viability, cytotoxicity, lymphoblastoid cell line, fluorescence, NTPHTS, NTPHTS_NCGC, NIEHS, EPA, DSSTox, MLSMR, MLSCN, NIH Roadmap, qHTS, NCGC", "values": [{"smiles": "CCNC(=S)NCC", "Potency": "inactive"}, {"smiles": "c1ccc(COCc2ccccc2)cc1", "Potency": "inactive"}, {"smiles": "c1ccc2ncccc2c1", "Potency": "inactive"}, {"smiles": "OCC(CO)(CBr)CBr", "Potency": "inactive"}, {"smiles": "OCC(CBr)(CBr)CBr", "Potency": "inactive"}, {"smiles": "S=C(NC1CCCCC1)NC1CCCCC1", "Potency": "inactive"}, {"smiles": "C[C@@H]1CC2(OC(O)[C@]3(C)O[C@H]23)O[C@H]2C[C@@]3(C)[C@@H]4CC[C@H]5C(C)(C)C(O[C@@H]6OC[C@@H](O)[C@H](O)[C@H]6O)CC[C@@]56C[C@@]46CC[C@]3(C)[C@@H]12", "note": "(stereo not given in full)", "Potency": "inactive"}, {"smiles": "Brc1cc(Br)c(Oc2cc(Br)c(Br)cc2Br)cc1Br", "Potency": "inactive"}, {"smiles": "CC(=O)OC(C(=O)c1ccccc1)c1ccccc1", "note": "(stereo not given)", "Potency": "inactive"}, {"smiles": "C=CC(=O)CC", "Potency": "inactive"}, {"smiles": "O=C1OC(=O)c2ccccc21", "Potency": "inactive"}, {"smiles": "Nc1cc(C(=O)O)c(O)c(S(=O)(=O)O)c1", "Potency": "inactive"}, {"smiles": "Cc1ccc(S(N)(=O)=O)cc1", "Potency": "inactive"}, {"smiles": "Cc1cc2nc(N)sc2cc1C", "Potency": "inactive"}, {"smiles": "CC(=O)OC1CC(C)OC(C)O1", "note": "(stereo not given)", "Potency": "inactive"}, {"smiles": "C=CC(=O)OCCCCCCOC(=O)C=C", "Potency": "39.8 µM (active)"}, {"smiles": "COc1ccc(C(=O)Nc2ccccc2)cc1[N+](=O)[O-]", "Potency": "inactive"}, {"smiles": "CCc1ccc(C(c2ccc(CC)cc2)C(Cl)Cl)cc1", "Potency": "inactive"}, {"smiles": "C=C(C#N)C(=O)OCC", "Potency": "inactive"}, {"smiles": "C1CCCNCC1", "Potency": "inactive"}, {"smiles": "Nc1ccc2c(c1)C(=O)c1ccccc1C2=O", "Potency": "inactive"}, {"smiles": "COc1ccc([N+](=O)[O-])cc1N", "Potency": "inactive"}, {"smiles": "Brc1ccc(-c2ccccc2)cc1", "Potency": "inactive"}, {"smiles": "Cc1cccnc1", "Potency": "inactive"}, {"smiles": "c1ccncc1", "Potency": "inactive"}, {"smiles": "C/C=C/C=C/C=O", "Potency": "inactive"}, {"smiles": "Oc1ccc2c(c1)OCO2", "Potency": "inactive"}, {"smiles": "CCCCC(CC)COC(=O)COc1ccc(Cl)cc1Cl", "note": "(stereo not given)", "Potency": "inactive"}, {"smiles": "Oc1cc(Cl)cc(Cl)c1Cl", "Potency": "inactive"}, {"smiles": "O=C(O)c1cc(N=Nc2ccc([N+](=O)[O-])cc2)ccc1O", "Potency": "inactive"}, {"smiles": "Nc1cnn([C@@H]2O[C@H](CO)[C@@H](O)[C@H]2O)c(=O)n1", "Potency": "inactive"}, {"smiles": "CCCCCCN", "Potency": "inactive"}, {"smiles": "Nc1ccc(-c2ccc(N)c(O)c2)cc1O", "Potency": "inactive"}, {"smiles": "O=[N+]([O-])c1cc(N(CCO)CCO)ccc1NCCO", "Potency": "inactive"}, {"smiles": "Nc1ccccc1O", "Potency": "inactive"}, {"smiles": "Oc1c(Cl)cc(Cl)c(Cl)c1Cl", "Potency": "inactive"}, {"smiles": "O=C(O)c1ccc([N+](=O)[O-])cc1", "Potency": "inactive"}, {"smiles": "c1ccc(Nc2cccc3ccccc23)cc1", "Potency": "inactive"}, {"smiles": "CC(C)OCC1CO1", "note": "(stereo not given)", "Potency": "inactive"}, {"smiles": "CC(CCC(=O)O)(c1ccc(O)cc1)c1ccc(O)cc1", "Potency": "inactive"}]}]}
